In PubChem BioAssay AID2563 (Broad Institute, 2010) one finds outcome data, which are given here for 67 molecules.

The campaign covered roughly 290,000 compounds. About 800 (0.28%) were called active.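 Rule for the calls: active = fall in fluorescence gain of 50% or more versus controls, with final raw signal at or below 3038400; inconclusive = same 50% fall but final raw signal above 3038400; inactive = fall in fluorescence gain under 50%.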 Many of the other results were omitted from the sample, so actives are more common in it than they were.

The target in the assay is CAAX prenyl protease 2 (Saccharomyces cerevisiae (strain ATCC 204508 / S288c)) (UniProt Q03530). Description: yeast Rce1p protease inhibitors, primary screen, biochemical, fluorescence, cell-free homogeneous (AID 2563). The conditions noted are these: yeast membranes, quenched prenylated peptide cleavage fluorescence.
Chain of CAAX prenyl protease 2 (Saccharomyces cerevisiae (strain ATCC 204508 / S288c)) (Q03530 whole entry, looked up): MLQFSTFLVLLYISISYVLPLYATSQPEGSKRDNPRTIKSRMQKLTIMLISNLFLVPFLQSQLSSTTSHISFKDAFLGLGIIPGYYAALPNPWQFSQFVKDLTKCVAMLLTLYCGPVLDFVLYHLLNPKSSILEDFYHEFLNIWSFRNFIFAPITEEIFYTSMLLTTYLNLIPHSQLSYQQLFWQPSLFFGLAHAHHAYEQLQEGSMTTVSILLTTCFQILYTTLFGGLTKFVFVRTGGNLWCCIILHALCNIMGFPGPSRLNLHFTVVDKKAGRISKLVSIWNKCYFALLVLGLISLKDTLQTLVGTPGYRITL
Consider `CCCCn1c(N)c(N(CCOC)C(=O)COc2c(C)cccc2C)c(=O)[nH]c1=O`, for which the outcome was inactive.
Turning to `CCCOc1ccccc1C(=O)NCCCC(=O)O`, the call was active.
On to `CCCCOCCCNC(=O)c1ccccc1OCC`, for which the result was inactive.
On to `COc1ccc(CCNC(=O)c2ccccc2OCc2ccccc2)cc1`, for which the call was inactive.
With `O=C(Nc1ccc2nc3n(c(=O)c2c1)CCCC3)c1ccc(Cl)nc1` the entry was “inactive”; with `O=C(Nc1ccc(S(=O)(=O)N2CCCCC2)cc1)C1CCN(C(=O)c2ccc(F)cc2)CC1`, “inactive”.
On to `CC(=O)N(Cc1cccs1)C1CCOC(C)(C)C1` (configuration not stated), for which the result was active.
With `CC1(C)CC(N(Cc2ccccc2)C(=O)Cc2ccccc2)CCO1` (configuration not stated) the entry was “inactive”; with `O=C(O)CCC(=O)N(Cc1cccs1)Cc1cccs1`, “inactive”.
Take `COc1ccccc1CNC(=O)CSc1nc(=O)n(Cc2ccncc2)c2c1CCC2`: the molecule was classed as inactive.
Consider `Cc1ccccc1C(=O)NCC(c1ccco1)N1CCc2ccccc21` (configuration not stated), for which the molecule was called inactive.
Consider `O=C(NCCS(=O)(=O)N1CCN(c2ccc(F)cc2)CC1)c1ccc2c(c1)OCO2`, for which the outcome was inactive.
As for `N#CCCN(C(=O)COC(=O)c1ccc(S(=O)(=O)N2CCCCCC2)cc1)c1ccccc1`, the result was inactive.
Regarding `Cc1ccccc1OCC(=O)Nc1ccc2c(c1)ncn2C`, the molecule was called inactive.
As to `COc1cc(NC(=O)CSC(=S)N2CCCC2)c(OC)cc1Cl`, the molecule was called inactive.
For `CN(C)c1ccc(/C=N/NC(=O)C(O)c2ccc(Br)cc2)cc1` (configuration not stated), the outcome was active.
In the case of `CN(C)c1ccc(/C=N/NC(=O)c2ccc(Cn3cc(Br)cn3)o2)cc1`, the molecule was classed as inactive.
For the molecule `O=C(O)c1ccc(/C=N/NC(=O)c2ccc(Br)cc2)cc1`, the molecule was classed as inactive.
In the case of `COc1ccc(S(=O)(=O)N2CCCCC2)cc1NC(=O)c1cc([N+](=O)[O-])ccc1N1CCOCC1`, the outcome was inactive.
As for `CC1(c2ccc(Cl)cc2Cl)NC(=O)N(CC(=O)Nc2cccnc2Cl)C1=O` (configuration not stated), the molecule was called inactive.
In the case of `COc1ccc(C(CNC(=O)c2cccc(S(=O)(=O)Nc3ccccc3Cl)c2)N2CCOCC2)cc1` (configuration not stated), the molecule was called inactive.
As to `O=C(CCC1CCCCC1)Nc1cc(C(F)(F)F)ccc1N1CCOCC1`, the result was inactive.
With `O=C(CN1CCOCC1)Nc1cccc([N+](=O)[O-])c1` the entry was “inactive”; with `Cc1ccc(S(=O)(=O)CC(=O)Nc2sc(C)c(C)c2C(N)=O)cc1`, “inactive”; with `COc1cccc(OCC(=O)Nc2ccccc2C(N)=O)c1`, “inactive”.
`CCCCCCCCCCOC(=O)Cn1c(COc2cccc(OC)c2)[n+](C)c2ccccc21`: the molecule was classed as active.
The same measure for `Cc1ccc(OCc2nc3ccccc3n2C)cc1`: “inactive”; for `CCCCCCCCCCOC(=O)Cn1c(COc2ccc(C)cc2)[n+](C)c2ccccc21`: “active”.
For the molecule `CCCCOC(=O)Cn1c(=N)n(CCN(CC)CC)c2ccccc21`, the molecule was called inactive.
For the molecule `CCn1c(=N)n(CC(=O)c2cccc(OC)c2)c2ccccc21`, the call was inactive.
Consider `Cc1ccc(CC(=O)N(C)CC(=O)N(CC(C)C)c2c(N)n(CC(C)C)c(=O)[nH]c2=O)cc1C`, for which the result was inactive.
Turning to `Cc1ccc(Cc2nnc(SCC(=O)Nc3ccccc3C)[nH]c2=O)cc1`, the outcome was inactive.
The same measure for `CC(=O)NC(Cc1c[nH]c2ccccc12)C(=O)O` (configuration not stated): “active”; for `CC(=O)NC(Cc1c[nH]c2ccccc12)C(=O)NCCc1ccccc1` (configuration not stated): “inactive”; for `Cc1cccc(C)c1OCC(=O)NC(Cc1c[nH]c2ccccc12)C(=O)O` (configuration not stated): “inactive”.
For the molecule `COc1ccccc1CCC(=O)NNC(=O)c1ccncc1`, the result was inactive.
With `O=C(COC(=O)CCOc1ccccc1)Nc1cc(S(=O)(=O)N2CCCCC2)ccc1Cl` the entry was “inactive”.
Regarding `CCN(CC)c1ccc(NC(=O)c2ccc(=O)[nH]c2)cc1S(=O)(=O)Nc1ccc(OC)cc1`, the result was inactive.
Take `CCOC(=O)c1c(C)oc2cc(Sc3ccccc3)c(O)c(O)c12`: the molecule was called inactive.
On to `O=C1CCCC(O)=C1N=Nc1ccc2ncsc2c1`, for which the result was active.
Take `O=C1CCCC(O)=C1N=Nc1ccc(S(=O)(=O)N2CCOCC2)cc1`: the molecule was called inactive.
In the case of `COc1ccc(C(=O)N(Cc2ccccc2)c2ccc(C)cc2)cc1S(=O)(=O)N1CCOCC1`, the molecule was called inactive.
For the molecule `CC1CC(C)(C)CC2(C1)NC(=O)N(CC(=O)Nc1nccs1)C2=O` (configuration not stated), the molecule was called inactive.
Take `COc1ccc(-c2cn3ccc(C)cc3n2)cc1`: the outcome was active.
Consider `CCN(CC)S(=O)(=O)c1ccc(-c2cn3ccc(C)cc3n2)cc1`, for which the molecule was called inactive.
Regarding `COc1ccc(-c2cn3ccsc3n2)cc1`, the molecule was called inactive.
Consider `Cc1ccc(NC(=O)COC(=O)CNC(=O)c2ccc(Cl)cc2Cl)cc1S(=O)(=O)N1CCOCC1`, for which the result was inactive.
On to `O=C(COc1ccc(-n2cnnn2)cc1)Nc1ccccc1Cl`, for which the molecule was called inactive.
Consider `C=CCc1cccc(/C=N/NC(=O)COc2ccc(-n3cnnn3)cc2)c1O`, for which the molecule was classed as active.
Take `C=CCc1ccccc1OCC(=O)N/N=C/c1ccccc1OCC`: the outcome was inactive.
Take `CC(C)CN(C(=O)Cn1c(=O)cnc2ccccc21)C1CCS(=O)(=O)C1` (configuration not stated): the call was inactive.
With `O=C(NCc1ccc(Cl)cc1)C(=O)NCC1CCCN1S(=O)(=O)c1cccs1` (configuration not stated) the entry was “inactive”; with `CCCCN(C(=O)CCNC(=O)NC12CC3CC(CC(C3)C1)C2)c1c(N)n(CCCC)c(=O)[nH]c1=O`, “inactive”.
For the molecule `CC(=O)c1ccc(NC(=O)C2CCCN2S(=O)(=O)c2cccs2)cc1` (configuration not stated), the outcome was inactive.
Regarding `COc1ccc2c(c1)O/C(=C\c1ccccc1O)C2=O`, the molecule was called inactive.
With `Cc1cc(=O)[nH]c(SCc2ccc(Cl)cc2)n1` the entry was “inactive”.
Consider `COc1ccc(OCc2cn3c(C)cc(C)nc3n2)cc1`, for which the result was inactive.
On to `Cc1ccc2nc(SCc3cn4c(C)cc(C)nc4n3)[nH]c2c1`, for which the molecule was classed as inactive.
The same measure for `Cc1cc(C)nc(SCc2cn3c(C)cc(C)nc3n2)n1`: “active”; for `CCc1cccc(C)c1NC(=O)COC(=O)CNC(=O)c1cccs1`: “inactive”.
Consider `CCN(CC(=O)Nc1c(F)cccc1F)C(=O)c1ccc(S(=O)(=O)N2CCCCC2)cc1`, for which the outcome was inactive.
Take `Cc1ccc(S(=O)(=O)N2CCCCC2)cc1C(=O)N(C)CC(=O)Nc1cccc(F)c1`: the outcome was inactive.
With `O=C(Nc1ccc(F)c([N+](=O)[O-])c1)C1CCCO1` (configuration not stated) the entry was “inactive”.
For the molecule `Cc1ccc(C2CC(c3cccc(NS(C)(=O)=O)c3)=NN2S(C)(=O)=O)cc1` (configuration not stated), the call was inactive.
As for `CS(=O)(=O)Nc1cccc(C2=NN(S(=O)(=O)c3ccccc3)C(c3cccs3)C2)c1` (configuration not stated), the molecule was classed as inactive.
With `CS(=O)(=O)Nc1ccc(C2=NN(S(C)(=O)=O)C(c3cccs3)C2)cc1` (configuration not stated), the molecule was called active.
As to `Cc1ccc(CN2CCN(c3ccccc3Cl)CC2)o1`, the molecule was called inactive.
